In PubChem BioAssay (Tox21):
Inconclusive results are not listed. Activity calls are given as the source filed them. Unless noted, the call rests on the fitted dose curve.

Columns and labels:
[1] = Nuclear factor erythroid 2-related factor 2/antioxidant responsive element (Nrf2/ARE) small molecule agonists: qHTS cell viability counter screen in human keratinocytes (AID 1919968; active means well fitted curve in the direction sought with a large enough effect in the repeat runs; an effect the other way counts as inactive or inconclusive; further: nearly all actives have a fitted effect of over 55% in size; further: potency means the concentration at half of the fitted maximal effect)
Procedure, shortened: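 Parallel cytotoxicity read: KeratinoSens HaCaT cells, compound treatment 23 h, viability by CellTiter-Fluor fluorescence 1 h post-reagent.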

[2] = Nuclear factor erythroid 2-related factor 2/antioxidant responsive element (Nrf2/ARE) small molecule agonists: luciferase reporter gene qHTS assay in human keratinocytes (AID 1919969); further: nearly all actives have a fitted effect of over 35% in size; further: potency means the concentration at half of the fitted maximal effect
[3] = biological target: Gonadotropin-releasing hormone receptor (Homo sapiens) (UniProt P30968); assay: Human gonadotropin-releasing hormone receptor (GnRHR) small molecule agonists, calcium flux assay in GnRHR-HEK293 cells (AID 1920063); further: nearly all actives have a fitted effect of over 35% in size
Sequence of Gonadotropin-releasing hormone receptor (Homo sapiens) (P30968 whole entry, looked up): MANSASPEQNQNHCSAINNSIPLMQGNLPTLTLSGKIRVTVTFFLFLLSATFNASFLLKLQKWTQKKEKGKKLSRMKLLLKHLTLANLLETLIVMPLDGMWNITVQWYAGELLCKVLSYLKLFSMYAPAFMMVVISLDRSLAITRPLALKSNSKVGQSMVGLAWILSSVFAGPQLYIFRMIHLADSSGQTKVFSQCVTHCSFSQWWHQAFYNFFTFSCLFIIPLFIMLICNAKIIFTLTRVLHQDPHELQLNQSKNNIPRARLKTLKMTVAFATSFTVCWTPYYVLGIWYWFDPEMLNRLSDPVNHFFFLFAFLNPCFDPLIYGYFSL
Procedure, shortened: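 Calcium flux, agonist mode, human GnRHR stably integrated in HEK293; dye 1 h at 37 C before compound; Ex/Em=480/540 kinetic read, 3 min; 15 concentrations, triplicate.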

[4] = biological target: KiSS-1 receptor (Homo sapiens) (UniProt Q969F8); assay: Human kisspeptin (KISS1R) small molecule agonists, calcium flux assay in KISS1R-HEK293 cells (AID 1920064; active means well fitted curve in the direction sought with a large enough effect in the repeat runs; an effect the other way counts as inactive or inconclusive)
Sequence of KiSS-1 receptor (Homo sapiens) (Q969F8 whole entry, looked up): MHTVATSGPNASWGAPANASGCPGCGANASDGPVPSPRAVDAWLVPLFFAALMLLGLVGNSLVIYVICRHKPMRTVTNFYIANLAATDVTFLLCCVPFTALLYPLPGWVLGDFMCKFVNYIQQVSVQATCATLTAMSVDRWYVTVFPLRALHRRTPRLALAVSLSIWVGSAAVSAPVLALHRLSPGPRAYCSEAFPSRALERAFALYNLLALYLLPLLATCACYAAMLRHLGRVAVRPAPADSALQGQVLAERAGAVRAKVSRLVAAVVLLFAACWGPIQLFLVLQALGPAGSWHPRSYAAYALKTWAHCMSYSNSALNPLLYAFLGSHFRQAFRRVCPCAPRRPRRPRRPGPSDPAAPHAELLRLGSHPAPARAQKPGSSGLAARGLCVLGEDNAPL
Procedure, shortened: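 Triplicate 15-concentration series were applied to dye-loaded human KISS1R HEK293 cells, and agonist-evoked calcium fluorescence was captured for 3 min.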

[5] = G protein-coupled receptor (GPCR) small molecule agonists, calcium flux assay: HEK293 wild type cell line counter screen (AID 1920065)
Procedure, shortened: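 Non-specific calcium responders were flagged by adding DMSO-dissolved compounds to dye-loaded cells and reading 480/540 nm fluorescence each second for 3 min; ATP served as positive control.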

[6] = p53 small molecule agonists, cell-based qHTS assay with human liver microsomes (AID 1963577);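 further: p53 response element beta-lactamase reporter cells with liver microsomes plus NADPH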
Procedure, shortened: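 Metabolically competent format: test substances, human liver microsomes and NADPH (both 0.5 mg/mL final) incubated with p53RE-bla cells 16 h at 37 C. Beta-lactamase reporter signal then quantified by fluorescence.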

[7] = p53 small molecule agonists, cell-based qHTS assay with rat liver microsomes (AID 1963578)
Procedure, shortened: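 Each plate received p53RE-bla cells, then compound, then rat liver microsomes and NADPH (both 0.5 mg/mL final). Plates were held 16 h at 37 C, and beta-lactamase activity was detected with LiveBLAzer over 2 h.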

[8] = p53 small molecule agonists, cell-based qHTS assay with human liver microsomes: qHTS cell viability counter screen (AID 1963579); further: nearly all actives have a fitted effect of over 45% in size; further: potency means the concentration at half of the fitted maximal effect
Procedure, shortened: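 Tox21 library compounds, delivered from DMSO stocks, were tested on p53RE-bla cells together with 0.5 mg/mL human liver microsomes and 0.5 mg/mL NADPH (final) over 16 h at 37 C; CellTiter-Glo luminescence served as the cytotoxicity measure.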

[9] = p53 small molecule agonists, cell-based qHTS assay with rat liver microsomes: qHTS cell viability counter screen (AID 1963580); further: nearly all actives have a fitted effect of over 45% in size; further: potency means the concentration at half of the fitted maximal effect
Procedure, shortened: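 Cytotoxicity counter screen: intracellular ATP read by CellTiter-Glo luminescence in the p53 reporter wells. HCT-116 p53RE-bla cells were treated for 16 h at 37 C alongside rat liver microsomes and NADPH, each 0.5 mg/mL final.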

[10] = biological target: 5-hydroxytryptamine receptor 2A (Homo sapiens) (UniProt P28223); assay: 5-hydroxytryptamine receptor 2A (HTR2A) small molecule agonists, cell-based qHTS assay (AID 1963587); further: nearly all actives have a fitted effect of over 30% in size
Sequence of 5-hydroxytryptamine receptor 2A (Homo sapiens) (P28223 whole entry, looked up): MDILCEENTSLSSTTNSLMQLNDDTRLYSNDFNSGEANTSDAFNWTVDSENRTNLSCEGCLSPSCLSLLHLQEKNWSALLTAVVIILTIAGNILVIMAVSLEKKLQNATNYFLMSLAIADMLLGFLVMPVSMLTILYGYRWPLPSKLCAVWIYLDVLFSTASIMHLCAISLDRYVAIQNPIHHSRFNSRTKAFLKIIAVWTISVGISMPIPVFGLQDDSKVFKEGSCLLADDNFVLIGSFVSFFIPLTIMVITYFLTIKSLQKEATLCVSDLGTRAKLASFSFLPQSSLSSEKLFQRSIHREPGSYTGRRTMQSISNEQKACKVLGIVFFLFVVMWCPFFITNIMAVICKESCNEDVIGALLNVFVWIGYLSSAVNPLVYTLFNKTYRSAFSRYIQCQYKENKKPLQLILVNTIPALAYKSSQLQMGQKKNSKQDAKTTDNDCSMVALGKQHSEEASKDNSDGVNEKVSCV
Procedure, shortened: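 Kinetic calcium-flux fluorescence (2 min, 1 sec intervals) after compound addition in agonist mode. HTR2A-CHO cells were cultured 18 h, then dye-loaded 1 h at 37 C.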

[11] = biological target: Muscarinic acetylcholine receptor M1 (Homo sapiens) (UniProt P11229); assay: Cholinergic receptor muscarinic 1 (CHRM1) small molecule antagonists, cell-based qHTS assay (AID 1963588); further: nearly all actives have a fitted effect of over 40% in size; further: potency means the concentration at half of the fitted maximal effect
Sequence of Muscarinic acetylcholine receptor M1 (Homo sapiens) (P11229 whole entry, looked up): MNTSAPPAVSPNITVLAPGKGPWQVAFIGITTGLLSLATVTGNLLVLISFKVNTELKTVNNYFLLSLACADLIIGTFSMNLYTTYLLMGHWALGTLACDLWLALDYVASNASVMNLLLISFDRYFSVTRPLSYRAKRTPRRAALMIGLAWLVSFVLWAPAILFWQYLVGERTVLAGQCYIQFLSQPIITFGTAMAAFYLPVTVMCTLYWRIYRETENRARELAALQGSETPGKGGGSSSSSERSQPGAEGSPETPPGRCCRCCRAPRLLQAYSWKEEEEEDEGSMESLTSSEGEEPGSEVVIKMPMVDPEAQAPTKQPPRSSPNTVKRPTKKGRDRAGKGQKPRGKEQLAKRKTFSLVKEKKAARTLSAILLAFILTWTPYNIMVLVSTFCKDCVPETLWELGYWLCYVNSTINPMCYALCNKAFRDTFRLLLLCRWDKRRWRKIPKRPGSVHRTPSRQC
Procedure, shortened: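 Compounds were tested at 15 concentrations in three independent runs. Dye-loaded CHRM1-CHO cells were exposed 5 min at room temperature before stimulation by acetylcholine added at 50nM. Intracellular calcium was read kinetically on FDSS for 3 min.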

[12] = biological target: Muscarinic acetylcholine receptor M1 (Homo sapiens) (UniProt P11229); assay: Cholinergic receptor muscarinic 1 (CHRM1) small molecule agonists, cell-based qHTS assay (AID 1963589); further: nearly all actives have a fitted effect of over 35% in size
Procedure, shortened: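 qHTS, 15-point titration, 3 independent runs: compounds pin-transferred onto dye-loaded CHRM1-CHO cells (human M1), calcium fluorescence followed every second to detect agonism.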

[13] = biological target: Beta-2 adrenergic receptor (Homo sapiens) (UniProt P07550); assay: Adrenergic beta2 receptor (ADRB2) small molecule antagonists, cell-based qHTS assay (AID 1963592); further: series mostly up to about 92 µM; nearly all actives have a fitted effect of over 50% in size
Sequence of Beta-2 adrenergic receptor (Homo sapiens) (P07550 whole entry, looked up): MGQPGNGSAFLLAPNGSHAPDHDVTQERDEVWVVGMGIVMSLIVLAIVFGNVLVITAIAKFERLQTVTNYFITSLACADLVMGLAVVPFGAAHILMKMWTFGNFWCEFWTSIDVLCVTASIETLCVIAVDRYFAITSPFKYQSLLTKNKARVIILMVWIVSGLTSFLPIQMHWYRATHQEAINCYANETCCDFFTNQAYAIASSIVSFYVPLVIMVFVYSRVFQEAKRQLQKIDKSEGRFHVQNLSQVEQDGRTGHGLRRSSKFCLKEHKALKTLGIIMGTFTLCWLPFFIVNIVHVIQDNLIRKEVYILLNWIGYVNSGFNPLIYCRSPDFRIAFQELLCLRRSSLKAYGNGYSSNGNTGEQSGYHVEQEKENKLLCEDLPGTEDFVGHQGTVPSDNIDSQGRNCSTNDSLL
Procedure, shortened: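 Assay format: CHO-ADRB2 cells, 18-20hr seeding at 37C/5% CO2, then compound plus 1nM isoproterenol agonist mix for 0.5hr RT. Homogeneous time-resolved fluorescence cAMP detection after 1hr, expressed as 665/615 nm ratio.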

[14] = biological target: D(2) dopamine receptor (Homo sapiens) (UniProt P14416); assay: Dopamine D2 receptor (DRD2) small molecule agonists, cell-based qHTS assay (AID 1963594); further: nearly all actives have a fitted effect of over 35% in size; further: potency means the concentration at half of the fitted maximal effect
Sequence of D(2) dopamine receptor (Homo sapiens) (P14416 whole entry, looked up): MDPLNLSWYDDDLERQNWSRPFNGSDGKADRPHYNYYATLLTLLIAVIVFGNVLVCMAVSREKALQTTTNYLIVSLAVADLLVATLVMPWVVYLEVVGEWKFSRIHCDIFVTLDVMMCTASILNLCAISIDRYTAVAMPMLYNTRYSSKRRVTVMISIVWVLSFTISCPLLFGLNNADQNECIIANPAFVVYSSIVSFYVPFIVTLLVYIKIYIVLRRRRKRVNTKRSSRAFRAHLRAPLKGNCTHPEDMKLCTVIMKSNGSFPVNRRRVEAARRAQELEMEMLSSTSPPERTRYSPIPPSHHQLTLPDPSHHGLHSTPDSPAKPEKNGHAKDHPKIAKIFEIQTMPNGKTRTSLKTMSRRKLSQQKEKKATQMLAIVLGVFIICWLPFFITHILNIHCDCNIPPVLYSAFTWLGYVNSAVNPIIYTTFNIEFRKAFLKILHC
Procedure, shortened: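 cAMP accumulation in DRD2-HEK293 cells measured by HTRF after 1 h detection; compounds added 10 min before NKH477 (200nM […]) forskolin-analogue stimulation, 30 min at room temperature, with Ro20-1724 present at 0.1 mM final.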

[15] = p53 small molecule agonists, cell-based qHTS assay: qHTS cell viability counter screen (AID 1963581); further: nearly all actives have a fitted effect of over 45% in size; further: potency means the concentration at half of the fitted maximal effect
Procedure, shortened: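 Multiplexed with the reporter read, a CellTiter-Glo step (30 min, room temperature) gauges ATP-based viability of HCT-116 p53RE-bla cells after 16 h compound incubation at 37 C.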

[16] = biological target: 5-hydroxytryptamine receptor 2A (Homo sapiens) (UniProt P28223); assay: 5-hydroxytryptamine receptor 2A (HTR2A) small molecule antagonists, cell-based qHTS assay (AID 1963586); further: nearly all actives have a fitted effect of over 45% in size; further: potency means the concentration at half of the fitted maximal effect
Procedure, shortened: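 CHO cells stably expressing human HTR2A were plated for 18 h at 37 C, then loaded with calcium dye for 1 h. Compounds were preincubated 5 min at room temperature before DOI (4 nM solution) was added. Kinetic fluorescence was read for 3 min.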

[17] = biological target: D(2) dopamine receptor (Homo sapiens) (UniProt P14416); assay: Dopamine D2 receptor (DRD2) small molecule antagonists, cell-based qHTS assay (AID 1963595; active means well fitted inhibition curve with a large enough effect in the signal ratio in the repeat runs, with a control signal flat; the % refers to the signal ratio; further: potency means the concentration at half of the fitted maximal effect)
Procedure, shortened: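 Stable D2 receptor HEK293 line, 24 h after seeding. Compound preincubated 10 min, then quinpirole (12 nM) with forskolin analogue NKH477 (200 nM), 30 min, room temperature. Detection by time-resolved FRET of cAMP.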

[18] = cAMP Responsive Elements (CRE) small molecule antagonists, cell-based qHTS assay (AID 1963591; active means well fitted inhibition curve with a large enough effect in the signal ratio in the repeat runs, not every such curve was filed as active; the % refers to the signal ratio)
Procedure, shortened: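 Fluorescence intensity from cleaved LiveBLAzer B/G substrate (2 h, room temperature) quantified CRE-bla activity in HEK 293T cells exposed 3 h to compound with 0.25 uM final NKH477.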

[19] = p53 small molecule agonists, cell-based qHTS assay (AID 1963582; active means well fitted activation curve with a large enough effect in the signal ratio in the repeat runs, not every such curve was filed as active; the % refers to the signal ratio; further: potency means the concentration at half of the fitted maximal effect)
Procedure, shortened: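 Beta-lactamase reporter cells (p53RE-bla) treated with compounds for 16 h at 37 C; FRET substrate, 2 h, room temperature; fluorescence intensity.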

[20] = cAMP Responsive Elements (CRE) small molecule agonists, cell-based qHTS assay (AID 1963590)
Procedure, shortened: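 Quantitative HTS for CRE agonists: HEK 293T CRE-bla cells, overnight plating, 3 h compound incubation at 37 C/5% CO2, then 2 h room-temperature LiveBLAzer B/G FRET substrate loading.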

Measured: Potency

Clc1ccc(CCC(Cn2ccnc2)Sc2c(Cl)cccc2Cl)cc1 (stereo not given)
active: [1] 29.8 µM | [2] 13.3 µM
not listed: [15] | [16] | [17] | [18] | [19] | [20]
inactive: all other assays above

C=CC(=O)OCC(COC(=O)C=C)(COC(=O)C=C)COC(=O)C=C
active: [1] 9.69 µM | [2] 6.11 µM | [8] 4.08 µM | [15] 10.2 µM | [17] 54.5 µM
not listed: [9] | [13] | [18] | [19] | [20]
inactive: all other assays above

COc1ccc(OC)c(C=O)c1
not listed: [15] | [19] | [20]
inactive: all other assays above

Oc1cc(Cl)c(Cl)c(Cl)c1Cl
active: [1] 53.2 µM | [2] 53.2 µM | [8] 17.8 µM | [9] 17.8 µM
not listed: [11] | [13] | [15] | [18] | [19] | [20]
inactive: all other assays above

CSCCCN=C=S
active: [2] 61.1 µM
not listed: [9] | [17]
inactive: all other assays above

ClCc1ccc(Cl)cc1Cl
not listed: [15] | [19]
inactive: all other assays above

CC(C)(COCC1CO1)COCC1CO1 (stereo not given)
active: [2] 68.6 µM
not listed: [9]
inactive: all other assays above

Oc1ccc(C2(c3ccc(O)cc3)c3ccccc3-c3ccccc32)cc1
active: [1] 30.6 µM | [2] 0.969 µM | [8] 32.4 µM
not listed: [9] | [15] | [17] | [18] | [19] | [20]
inactive: all other assays above

CC(=O)C(Cl)C(=O)N(C)C (stereo not given)
active: [2] 68.6 µM
not listed: [8]
inactive: all other assays above

CC1Sc2c(C(=O)O)c(=O)c3cc(F)c(N4CCNCC4)cc3n21 (stereo not given)
not listed: [9] | [13] | [18] | [20]
inactive: all other assays above

CC(CC(C#N)(c1ccccc1)c1ccccc1)N(C)C (stereo not given)
active: [11] 0.0105 µM
not listed: [12] | [14] | [15] | [16]
inactive: all other assays above

O=C(O)c1ccc2[nH]cc(CCCCN3CC=C(c4ccccc4)CC3)c2c1
active: [14] 0.0084 µM
not listed: [9] | [12] | [16] | [18] | [20]
inactive: all other assays above

Nc1nc(N)nc(N)n1
not listed: [9] | [15]
inactive: all other assays above

CO/N=C(/C(=O)OC)c1ccccc1COc1ccccc1C
not listed: [15] | [18] | [19] | [20]
inactive: all other assays above

CC(Cc1ccc(C(C)(C)C)cc1)CN1C[C@@H](C)O[C@@H](C)C1 (stereo not given in full)
active: [2] 61.1 µM | [11] 37.5 µM
not listed: [9] | [16] | [17]
inactive: all other assays above

Oc1cccc(-c2ccccc2)c1
not listed: [9] | [18]
inactive: all other assays above

Clc1ccccc1N1CCNCC1
active: [16] 1.16 µM
not listed: [10] | [13] | [15]
inactive: all other assays above

O=C(NC(=O)c1c(F)cccc1F)Nc1cc(Cl)c(Oc2ncc(C(F)(F)F)cc2Cl)c(Cl)c1
active: [19] 17.5 µM
not listed: [9] | [18] | [20]
inactive: all other assays above

C/C(=C\c1ccccc1)[N+](=O)[O-]
active: [1] 30.6 µM | [2] 15.4 µM
not listed: [9] | [10] | [20]
inactive: all other assays above

C1CCNCC1
not listed: [15] | [16] | [18]
inactive: all other assays above

C[C@]12Cc3nonc3C[C@@H]1CC[C@@H]1[C@@H]2CC[C@@]2(C)[C@H]1CC[C@]2(C)O
not listed: [9] | [10] | [13] | [18] | [20]
inactive: all other assays above

Cc1nnc2n1-c1sc(CCc3ccc(CC(C)C)cc3)cc1C(c1ccccc1Cl)=NC2C (stereo not given)
active: [1] 7.5 µM
not listed: [10] | [15] | [16] | [17] | [18] | [19] | [20]
inactive: all other assays above

CC(C)[C@H](C(=O)OC(C#N)c1cccc(Oc2ccccc2)c1)c1ccc(OC(F)F)cc1 (stereo not given in full)
not listed: [9] | [20]
inactive: all other assays above

CC(Oc1ccc(Oc2ncc(C(F)(F)F)cc2Cl)cc1)C(=O)O (stereo not given)
not listed: [15] | [18] | [19] | [20]
inactive: all other assays above

N#Cc1c(Cl)cccc1Cl
not listed: [9] | [11] | [16]
inactive: all other assays above

CC(Cc1ccccc1)NCc1ccccc1Cl (stereo not given)
not listed: [13] | [15] | [17] | [19]
inactive: all other assays above

N#CSCc1ccccc1
active: [2] 68.9 µM
not listed: [9] | [18] | [19]
inactive: all other assays above

O=C1C(=O)c2cccc3cccc1c23
active: [2] 27.3 µM
not listed: [15] | [19] | [20]
inactive: all other assays above

CC(C)CCCCCCCOC(=O)c1ccccc1C(=O)OCCCCCCCC(C)C
not listed: [10] | [15] | [18] | [19]
inactive: all other assays above

c1cc[c]([Sb]([c]2ccccc2)[c]2ccccc2)cc1
active: [2] 12.2 µM
not listed: [10] | [12] | [13] | [15] | [17] | [18] | [19] | [20]
inactive: all other assays above

O=S1(=O)OC(c2cc(Br)c(O)c(Br)c2)(c2cc(Br)c(O)c(Br)c2)c2ccccc21
active: [1] 14.1 µM | [8] 21 µM | [9] 18.7 µM
not listed: [12] | [13] | [14] | [15] | [17] | [19]
inactive: all other assays above

O=C(N[C@H]1N=C(c2ccccc2F)c2cccc3c2N(CC3)C1=O)c1cc2ccccc2[nH]1
active: [14] 8.74 µM
not listed: [15] | [19]
inactive: all other assays above

CN(C)CCc1c[nH]c2cccc(O)c12
active: [2] 67.9 µM
not listed: [10] | [13] | [14] | [15] | [16] | [17]
inactive: all other assays above
